In PubChem BioAssay AID1347426 (Functional Genomics Laboratory (NCATS/FGL), 2020) one finds median seed-adjusted z-score data, which are given here for 30 sequences.

Out of some 31,000 sequences screened, about 1,400 (4.5%) were called active.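 How the source made its calls: active means median seed-adjusted z-score above 1 or below -1; inactive means the rest.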 The sample as a whole holds a higher share of actives than the screen did.

The test is described as follows: Novel Modifiers of Survival Motor Neuron (SMN) Protein: Gene Identification via Genome-wide siRNA Screen. As to conditions: HEK293T SMN2-luciferase reporter, siRNA knockdown, 72 h; actives lie on both sides. From the text: Spinal muscular atrophy (SMA) is the most common neuromuscular autosomal recessive disorder and one of the leading genetic causes of infant death. SMA results from mutations inducing loss of function or deletion in the survival of motor neuron-1 gene (SMN1), leading to deficiency of the survival motor neuron (SMN) protein. Although a second nearly identical gene, SMN2, is retained in humans, its expression primarily produces an aberrantly spliced isoform that is largely unstable and quickly degraded. We performed a genome-wide RNAi screen using a cell-based reporter assay to identify genes and pathways that modulate SMN protein stability. The screen identified over 200 genes that led to the greatest increase or decrease in luciferase expression.
Using HEK293T cells stably expressing a luciferase reporter that combines the promoter and splicing based cassettes in tandem with the major portion of the native SMN2 cDNA with luciferase, we performed a genome-wide RNAi screen to identify modulators of SMN protein levels. Luciferase is expressed when full-length SMN protein is generated with luminescence signal proportional to SMN protein levels. Our luciferase-based reporter assay was used to screen Ambion Silencer Select Human Druggable Genome siRNA library (10418 genes, 3 unique siRNAs per gene) using lipid-based reverse transfection.
Briefly, 1 pmol of each siRNA was spotted to a well of a 384-well plate (Corning, Corning, NY) and 20 microL of serum-free DMEM containing […] of Lipofectamine RNAiMax (Life Technologies, Carlsbad, CA) was then added to each well. Transfected cells were maintained at 37 degrees C in 5% CO2 for 72 hours, 20 microL of ONE-Glo Reagent (Promega) was added to wells for luciferase quantification. Raw luminescence reads were normalized to Ambion(R) Silencer(R) Negative Control #2 siRNA, then log10 transformed. A robust statistical measure of median absolute deviation (MAD) to standardize siRNA activities from each screen. Common Seed Analysis was used to help prioritize clean hits as opposed to those appearing to arise from seed based off-target effects. Candidate modulators were defined as the genes having a MAD score greater than 1.0 or less than -1.0.
A general note: A reporter such as luciferase makes a cellular process visible.
For CAGUCUACAGCUUCAACAATT against ZNF207, the median seed-adjusted z-score was -3.1 (active). For the sequence CCGUGUCUUCAGGAACGAATT against CYB561, the median seed-adjusted z-score is 0 (inactive). GCCUUUAUGUGGACAUUAATT against SLCO2B1: the median seed-adjusted z-score is 0.289 (inactive). As for GAGAGUAUCGAAACCGUUUTT against GNPTAB, the figure is 0.296 (inactive); as for GAAAAUCGAAAGACUAAAATT against UTP11L, -0.755 (inactive). The same measure for UCAUCUUCUUUGACCCAGATT against HNF4A: -0.0274 (inactive). Consider GGUCAUACACGGGAUCUCUTT against SLC30A2, for which the median seed-adjusted z-score was -0.402 (inactive).

Regarding CCACAGAGAUAAGCAGUCATT against IL15RA, the median seed-adjusted z-score is -0.0113 (inactive). GCACGAUAUUAUGAUCCAATT against PPAT: the median seed-adjusted z-score is -1.51 (active). Take AUGUGCACCUGACUACUCATT against KRT35: the median seed-adjusted z-score is -0.1 (inactive).

In the case of GGACUGUCAAUCUUAGAUATT against GRK4, the median seed-adjusted z-score was -0.267 (inactive). With AGAUCACUGUAUCACCUCUTT against VDR, the median seed-adjusted z-score was -0.031 (inactive). For CCAUUAAGAAUGCUAAUAUTT against ABCB10, the median seed-adjusted z-score was -0.1 (inactive).

In the case of UCACUGAUGUACUACCUAUTT against RPUSD4, the median seed-adjusted z-score is -0.0264 (inactive). The same measure for CAGACUAAACUAUAGCGAUTT against SENP6: -1.03 (active); for UACCUGUGGUCAUUCCUUATT against HHATL: 0.497 (inactive); for CAUUCGACAUAGAAGAGUUTT against ZNF551: -0.171 (inactive). Take GCCCAGAAGUUUAGGGAAATT against TAP1: the median seed-adjusted z-score was -0.506 (inactive). As for CUACAGCCUAUAUAUGAAATT against FCRL1, the figure is -0.873 (inactive); as for GUCCGGUGUUUGAACCUGATT against ABHD2, -1.21 (active). As for GGAUAGUAUGAAUGAUCAATT against SRP54, the median seed-adjusted z-score was 0.203 (inactive). As for CAACCUCACUGACCGGCAATT against HOXD11, the figure is -0.185 (inactive); as for CCCUUCGCGUUGUUGCUCATT against DHRS1, 0 (inactive); as for CAUGUGCAGUACAUCCAUATT against TIMP3, -1.05 (active). The same measure for GACAGAAGAUCAAUAUGAATT against ETS2: 0.636 (inactive). As to GCGAAAACAUGGAUGUUCUTT against HERC2, the median seed-adjusted z-score is 0.98 (inactive). The same measure for CAUUGCAAGUUGUUCUUGATT against GJA4: -0.18 (inactive). The same measure for GUGUGAUGGUUGUAAACGATT against ZMYM6: -0.355 (inactive); for GGAUCUGCUUUCGAACCUATT against MBOAT1: -1.22 (active).

With GAGUAGUUUAGAUAAGUUATT against SPAG9, the median seed-adjusted z-score was 0.0795 (inactive).
